In PubChem BioAssay (NCI):
This is part of a sample that, as a whole, favours compounds with a hit. Of some 83,000 tested, about 20% had one in any assay.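 Each cell line was grown in a 96-well plate and treated with one concentration of compound for 48 hours. Values below 10 were considered active.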 Activity calls are given as the source filed them.

Test system: HL-60(TB) leukemia
Assay: NCI-60 one-dose screen, 48 h (100 = growth as untreated, 0 = no growth, -100 = all killed)
Conditions: 10 µM unless noted

Compound | growth
C#CCOc1ccccc1C(Nc1ccccc1)c1nnnn1C1CCCCC1 (stereo not given) | 91.6% (inactive)
O=C(Nc1cccc(Cl)c1)Nc1nc2ccc(-c3cccc4ccccc34)cc2s1 | 66.9% (inactive)
Cc1ccc(NC(=S)NNC(=S)Nc2ccc(C)cc2)cc1 | 97.1% (inactive)
O=C(Nc1ccc(Cl)c(C(F)(F)F)c1)Nc1ccc2c(ccn2C(=O)c2cccc(F)c2)c1 | 24.7% (inactive)
c1ccc(-c2cn3c(-c4c[nH]c5ccccc45)csc3n2)cc1 | 56% (inactive)
